The text below walks through data of PubChem BioAssay.

Calls of active or inactive are those of the source.

Test [1] in a line: small molecules captured by biotinylated probe aFSTL3 – biochemical, small-molecule microarray, fluorescence 635/667, stem cell growth factor project, primary screen (AID 1064).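 Further: measures binding of the biotinylated anti-FSTL3 antibody to printed compounds.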 Particulars: higher = more signal.
Test [2] can be described thus: binders from COS7 lysate, DM2A8 probe, primary screen, torsin A project, cell lysate, small-molecule microarray, fluorescence 635/667 (AID 1065). Particulars: higher = more signal, COS7 lysate expressing mutant human TOR1A.
The nature of test [3]: small molecules captured by biotinylated probe aFGF2 – biochemical, small-molecule microarray, fluorescence 635/667, stem cell growth factor project, primary screen (AID 1067).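 Further: measures binding of biotinylated aFGF2 protein to printed compounds on slides; z-score merges feature fluorescence and signal-to-noise across triplicate slides.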 The conditions noted are these: higher = more signal.
Test [4] can be described thus: small molecules captured by biotinylated probe aFGF10 – biochemical, small-molecule microarray, fluorescence 635/667, stem cell growth factor project, primary screen (AID 1071).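 Further: score merges 667 nm spot intensity and signal to noise from triplicate slides.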 The conditions noted are these: higher = more signal.
The target in test [5] is Neurogenic locus notch homolog protein 2 (Homo sapiens) (UniProt Q04721). The test is described as follows: small molecules binding Notch2 protein – biochemical, small-molecule microarray, 635 nm fluorescence, stem cell growth factors, primary screen (AID 1073). Particulars: higher = more signal.
Sequence of Neurogenic locus notch homolog protein 2 (Homo sapiens) (Q04721 whole entry, looked up, canonical isoform): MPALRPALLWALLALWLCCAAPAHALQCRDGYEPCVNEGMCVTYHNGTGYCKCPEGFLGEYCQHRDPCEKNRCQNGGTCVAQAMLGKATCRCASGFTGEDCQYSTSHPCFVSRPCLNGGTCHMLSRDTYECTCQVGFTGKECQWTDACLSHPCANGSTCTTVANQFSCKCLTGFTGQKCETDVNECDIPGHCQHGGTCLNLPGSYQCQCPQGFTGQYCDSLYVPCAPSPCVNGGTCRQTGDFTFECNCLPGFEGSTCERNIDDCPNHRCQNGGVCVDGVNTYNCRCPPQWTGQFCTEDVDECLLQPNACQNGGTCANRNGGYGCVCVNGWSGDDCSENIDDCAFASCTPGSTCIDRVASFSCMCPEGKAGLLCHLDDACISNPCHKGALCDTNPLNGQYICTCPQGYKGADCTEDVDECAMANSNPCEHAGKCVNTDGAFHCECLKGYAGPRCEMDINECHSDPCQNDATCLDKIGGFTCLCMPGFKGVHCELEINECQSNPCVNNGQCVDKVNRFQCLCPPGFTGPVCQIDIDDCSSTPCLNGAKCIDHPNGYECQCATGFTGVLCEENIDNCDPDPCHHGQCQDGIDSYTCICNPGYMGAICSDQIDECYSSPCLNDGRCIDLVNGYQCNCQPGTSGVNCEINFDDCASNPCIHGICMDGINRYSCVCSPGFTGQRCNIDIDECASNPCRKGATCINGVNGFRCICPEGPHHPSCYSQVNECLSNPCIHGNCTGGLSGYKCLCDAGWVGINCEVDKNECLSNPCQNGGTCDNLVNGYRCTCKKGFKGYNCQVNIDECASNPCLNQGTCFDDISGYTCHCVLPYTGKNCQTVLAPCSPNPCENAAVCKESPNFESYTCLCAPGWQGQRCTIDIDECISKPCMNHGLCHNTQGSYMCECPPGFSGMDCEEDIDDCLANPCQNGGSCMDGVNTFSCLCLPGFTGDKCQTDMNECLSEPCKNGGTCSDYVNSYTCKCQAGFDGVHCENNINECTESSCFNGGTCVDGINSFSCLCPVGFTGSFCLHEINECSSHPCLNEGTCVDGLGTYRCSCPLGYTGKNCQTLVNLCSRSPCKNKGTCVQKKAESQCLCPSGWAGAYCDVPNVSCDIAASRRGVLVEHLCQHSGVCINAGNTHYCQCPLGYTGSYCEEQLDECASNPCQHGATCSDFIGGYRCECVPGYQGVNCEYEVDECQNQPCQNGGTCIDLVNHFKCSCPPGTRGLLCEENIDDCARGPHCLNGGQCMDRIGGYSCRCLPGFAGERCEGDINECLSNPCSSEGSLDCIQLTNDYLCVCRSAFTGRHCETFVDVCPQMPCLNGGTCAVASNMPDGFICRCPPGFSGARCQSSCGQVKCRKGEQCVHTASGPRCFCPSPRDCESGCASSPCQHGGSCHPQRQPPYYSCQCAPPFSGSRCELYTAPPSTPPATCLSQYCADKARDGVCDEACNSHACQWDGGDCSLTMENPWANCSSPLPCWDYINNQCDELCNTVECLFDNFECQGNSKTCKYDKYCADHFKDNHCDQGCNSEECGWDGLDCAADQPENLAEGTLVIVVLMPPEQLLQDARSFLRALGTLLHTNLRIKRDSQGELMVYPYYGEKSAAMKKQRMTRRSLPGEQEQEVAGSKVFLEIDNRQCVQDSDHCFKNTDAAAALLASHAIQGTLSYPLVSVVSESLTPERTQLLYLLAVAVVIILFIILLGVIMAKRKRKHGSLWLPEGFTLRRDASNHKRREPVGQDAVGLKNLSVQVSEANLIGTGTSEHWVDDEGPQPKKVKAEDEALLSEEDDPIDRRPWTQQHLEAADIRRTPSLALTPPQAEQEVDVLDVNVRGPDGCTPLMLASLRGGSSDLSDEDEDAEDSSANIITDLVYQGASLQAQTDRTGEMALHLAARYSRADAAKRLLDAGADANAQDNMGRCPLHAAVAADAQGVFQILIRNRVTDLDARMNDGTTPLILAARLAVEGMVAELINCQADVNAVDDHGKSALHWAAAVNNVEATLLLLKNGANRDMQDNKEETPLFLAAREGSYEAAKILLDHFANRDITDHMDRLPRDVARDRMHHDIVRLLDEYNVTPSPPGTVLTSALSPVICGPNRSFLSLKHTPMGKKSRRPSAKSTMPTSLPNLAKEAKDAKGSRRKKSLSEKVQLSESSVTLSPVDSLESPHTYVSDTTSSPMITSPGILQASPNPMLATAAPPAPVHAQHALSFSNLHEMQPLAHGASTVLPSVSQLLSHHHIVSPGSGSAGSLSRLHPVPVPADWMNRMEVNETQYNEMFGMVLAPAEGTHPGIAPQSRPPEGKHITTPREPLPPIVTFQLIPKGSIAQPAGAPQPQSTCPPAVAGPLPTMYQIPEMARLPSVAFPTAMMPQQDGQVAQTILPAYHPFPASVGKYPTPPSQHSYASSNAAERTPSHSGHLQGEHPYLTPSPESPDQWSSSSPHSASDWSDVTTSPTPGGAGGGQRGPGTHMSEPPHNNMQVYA
The target of test [6] is Pro-neuregulin-1, membrane-bound isoform (Homo sapiens) (UniProt Q02297). The test is described as follows: small molecules binding neuregulin-1 protein – biochemical, small-molecule microarray, fluorescence 635/667, psychiatric disease protein project, primary screen (AID 1075).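 Further: score combines 667 nm spot fluorescence with signal to noise.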 Particulars: NRG1 binding, 635 nm fluorescence, higher = more signal.
Sequence of Pro-neuregulin-1, membrane-bound isoform (Homo sapiens) (Q02297 whole entry, looked up, the tested form may be a part, canonical isoform): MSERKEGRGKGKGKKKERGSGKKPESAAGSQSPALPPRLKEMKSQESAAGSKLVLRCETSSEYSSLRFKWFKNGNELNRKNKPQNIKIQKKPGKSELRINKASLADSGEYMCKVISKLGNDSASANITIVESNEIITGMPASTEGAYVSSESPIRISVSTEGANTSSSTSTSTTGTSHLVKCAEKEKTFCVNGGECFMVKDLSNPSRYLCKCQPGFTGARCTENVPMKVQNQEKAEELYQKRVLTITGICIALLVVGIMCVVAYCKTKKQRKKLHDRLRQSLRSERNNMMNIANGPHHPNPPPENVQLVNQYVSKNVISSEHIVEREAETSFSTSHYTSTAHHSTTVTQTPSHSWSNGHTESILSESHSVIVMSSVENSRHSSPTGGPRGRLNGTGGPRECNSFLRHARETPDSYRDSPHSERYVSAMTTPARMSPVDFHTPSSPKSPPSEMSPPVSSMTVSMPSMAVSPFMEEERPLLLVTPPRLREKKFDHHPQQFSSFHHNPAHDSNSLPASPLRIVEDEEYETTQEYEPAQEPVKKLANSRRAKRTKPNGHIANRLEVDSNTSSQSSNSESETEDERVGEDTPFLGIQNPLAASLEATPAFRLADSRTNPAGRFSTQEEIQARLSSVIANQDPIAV
For test [7], the system named is Neuregulin-1 EGF-like domain. The test is described as follows: small molecules binding NRG1 EGF domain – biochemical, small-molecule microarray, 635 nm fluorescence, primary screen (AID 1081).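 Further: binding of the protein to compounds printed on small-molecule microarray slides.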 The conditions noted are these: higher = more signal.
Test [8] can be described thus: FRG1 expression reporter modulators in myotubes – cell-based, C2C12 myotubes, firefly/Renilla luciferase, luminescence, FRG1 inhibition for FSHD, primary screen (AID 1084). Particulars: FRG1 promoter luciferase, higher = more signal, called active from +8 up or from −8 down.
Test [9] is described as follows: small molecules captured by biotinylated probe aFST – biochemical, small-molecule microarray, fluorescence 635/667, stem cell growth factor project, primary screen (AID 1086).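 Further: score merges 667 nm fluorescence with signal-to-noise of each printed compound spot.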 The conditions noted are these: higher = more signal.
Test [10] in a line: binders of probe aHhip on microarray, primary screen, stem cell growth factor project, biochemical, small-molecule microarray, fluorescence 635/667 (AID 1087).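 Further: score merges spot fluorescence at 667nm with spot signal to noise ratio.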 Particulars: higher = more signal.
Test [11] has as its system PRMT1 (protein arginine N-methyltransferase 1). Put plainly: small molecules binding arginine methyltransferase PRMT1 – biochemical, small-molecule microarray, 635 nm fluorescence, primary screen (AID 1088).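 Further: binding of Prmt1 protein to compounds spotted on small-molecule microarray slides.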 Particulars: higher = more signal.
A short description of test [12]: growth effects on S. cerevisiae YJM789 – YJM789 clinical isolate, OD600, 24 h, basal, primary screen (AID 1089).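 Further: growth of clinical yeast isolate S. cerevisiae YJM 789 seeded 1000 cells per well; test concentration not given here.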 The conditions noted are these: higher = more signal, called active from +8 up or from −8 down.
Test [13] in a line: S. pombe growth modifiers, basal conditions – strain 972, OD600, 24 h, no modulator, primary screen (AID 1090).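 Further: basal condition with compound alone and no growth modifier present; test concentration not given here.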 Particulars: S. pombe 972 growth, higher = more signal, called active from +8 up or from −8 down.
A short description of test [14]: budding yeast growth modifiers under rapamycin – strain BY4716, OD600, 96 h, primary screen (AID 1091). Further: test concentration not given here. The conditions noted are these: S. cerevisiae BY4716 + rapamycin, higher = more signal, called active from +8 up or from −8 down.
Test [15] deals with Torsin-1A-interacting protein 2 (Homo sapiens) (UniProt Q8NFQ8). The test is described as follows: small molecules binding lysate-expressed LULL1 – cell lysate, human LULL1 lysate, 635/667 nm fluorescence, primary screen (AID 1092).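 Further: probe is lysate of COS7 cells overexpressing human LULL1; score merges per-feature 667 nm fluorescence with signal-to-noise.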 The conditions noted are these: small-molecule microarray, hLULL1 lysate binding, 635 nm fluorescence; higher = more signal.
Sequence of Torsin-1A-interacting protein 2 (Homo sapiens) (Q8NFQ8 whole entry, looked up): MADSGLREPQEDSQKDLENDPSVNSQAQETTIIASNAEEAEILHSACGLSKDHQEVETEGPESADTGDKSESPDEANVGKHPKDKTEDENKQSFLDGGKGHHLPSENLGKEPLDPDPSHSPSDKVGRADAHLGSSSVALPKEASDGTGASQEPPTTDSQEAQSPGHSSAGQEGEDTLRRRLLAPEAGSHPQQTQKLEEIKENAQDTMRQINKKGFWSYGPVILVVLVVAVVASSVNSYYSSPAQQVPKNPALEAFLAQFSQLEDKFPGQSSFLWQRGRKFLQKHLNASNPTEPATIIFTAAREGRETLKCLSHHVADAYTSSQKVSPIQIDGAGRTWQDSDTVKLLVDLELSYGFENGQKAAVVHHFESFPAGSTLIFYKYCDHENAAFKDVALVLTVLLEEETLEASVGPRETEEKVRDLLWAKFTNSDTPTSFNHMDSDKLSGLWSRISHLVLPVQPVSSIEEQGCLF
The nature of test [16]: optical density change of DRC41 E. coli – strain DRC41, OD650, 24 h, E. coli filamentation project, primary screen (AID 1093).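 Further: MC1000 strain lacking acrAB efflux and sulA so SOS filamentation is blocked; test concentration not given here.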 The conditions noted are these: E. coli DRC41 growth, higher = more signal, called active from +8 up or from −8 down.
Test [17] can be described thus: probe aLefty2 binding to arrayed compounds – biochemical, biotinylated probe, 635/667 nm fluorescence, primary screen (AID 1094).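 Further: score merges spot fluorescence near 667 nm with spot signal-to-noise ratio.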 The conditions noted are these: small-molecule microarray, higher = more signal.
Test [18] deals with Noggin (protein binding on small-molecule microarray). The test is described as follows: small molecules binding Noggin protein – biochemical, 635/667 nm fluorescence, primary screen (AID 1095).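 Further: score merges 667 nm feature fluorescence with signal to noise over triplicate slides.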 Particulars: 635 nm fluorescence, higher = more signal.
Test [19] has as its target Neurogenic locus notch homolog protein 3 (Homo sapiens) (UniProt Q9UM47). Put plainly: small molecules binding NOTCH3 protein – biochemical, 635/667 nm fluorescence, primary screen (AID 1096). The conditions noted are these: small-molecule microarray, 635 nm fluorescence, higher = more signal.
Test [20] in a line: probe aEGFR binding to arrayed compounds – biochemical, biotinylated probe, 635/667 nm fluorescence, primary screen (AID 1097).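 Further: probe is a biotinylated anti-EGFR antibody binding compounds printed on slides; score combines fluorescence near 667 nm and signal to noise of each spot.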 The conditions noted are these: small-molecule microarray, higher = more signal.

Consider `COCCOC(=O)N1C(=O)[C@@]2(c3cc(C#CCC(C(=O)OC)C(=O)OC)ccc31)[C@H](c1ccc(O)cc1)N1[C@H](c3ccccc3)[C@H](c3ccccc3)OC(=O)[C@H]1[C@@H]2C(=O)NC[C@H](O)c1ccccc1`, for which the composite z-score in test [1] was -0.32; in [2] it was 0.63; in test [3], 0.0521; in [4], 0.144; in test [5], 0.147; in [6] it was 1.12. Also, the composite z-score was 1.04 in test [7]; 0.169 in test [9]; 0.0749 in test [10]; 1.38 in test [11]; 2.75 in test [15]; -0.0788 in [17]. The composite z-score in [18] stood at 0.171; in [19] it was 0.68; in test [20] it was 0.0153. Besides, the z-score is 1.15 (inactive) in test [8]; 0.326 (inactive) in [12]; -0.371 (inactive) in [13]; 0.875 (inactive) in [14]; 1.81 (inactive) in test [16].
Consider `CO[C@H]1O[C@H](CO)[C@@H](OC(=O)Nc2cccc(F)c2)[C@H](OC(=O)Nc2ccccc2-c2ccccc2)[C@H]1OC(=O)Nc1ccccc1-c1ccccc1`, for which the composite z-score in test [1] was -0.24; in [2], 0.368; in test [3] it was 0.0591; in [4] it was 0.64; in [5], 1.53; in test [6] it was 1.72. Besides, the composite z-score in test [7] was 1.35; in test [9] it was 1.36; in test [10], -0.247; in [11] it was 1.54; in [15] it was 3.08; in test [17], 0.0361. The results for the composite z-score in test [18], in test [19] and in [20] were 0.928, 1.06 and -0.0225, respectively. The z-score is 0.322 (inactive) in [8]; -0.455 (inactive) in test [12]; 2.19 (inactive) in test [13]; 1.39 (inactive) in test [14]; -0.158 (inactive) in test [16].
As to `COC(=O)C1=CC(CCCO)=CC(c2ccc(CN3CCCC3)cc2)N(Cc2cc3c(cc2Br)OCO3)C=C1C(=O)OC` (stereo not given), the composite z-score in test [1] was found to be 0.942; in test [2], 1.66; in test [3] it was 0.19; in test [4] it was 1.26; in [5] it was 1.61; in test [6], 2.4. In addition, the composite z-score worked out at 1.18 in test [7]; 1.97 in test [9]; 0.0605 in test [10]; 1.57 in test [11]; 3.5 in [15]; 0.639 in test [17]. Besides, the composite z-score amounted to 0.719 in [18], 1.01 in test [19] and 0.481 in [20]. Moreover, the z-score in test [8] was 0.046 (inactive); in [12] it was -0.622 (inactive); in test [13] it was -1.23 (inactive); in test [14] it was -0.371 (inactive); in [16], -0.327 (inactive).
On to `CCCC=C(CCC)[C@@H](NS(=O)(=O)c1cccc2cccnc12)c1ccc(-c2ccccc2)cc1`, for which the composite z-score in test [1] was -0.245; in test [2], 0.185; in test [3] it was 0.103; in test [4] it was 0.91; in [5] it was 1.66; in [6], 1.08. The composite z-score in [7] was 0.898; in [9], 1.41; in test [10], -0.0417; in test [11] it was 1.55; in test [15], 3.61; in test [17], 0.104. Moreover, the figures for the composite z-score in test [18], in [19] and in test [20] were 1.07, 1.06 and 0.06, respectively. Moreover, the z-score is 2 (inactive) in test [8]; -0.221 (inactive) in test [12]; 0.114 (inactive) in test [13]; 0.638 (inactive) in [14]; -0.701 (inactive) in test [16].
Consider `CCOC(=O)C=Cc1cc(F)ccc1O`, for which the composite z-score in test [1] is 0.0251; in [2], 0.17; in test [3], 0.0087; in test [4], 0.207; in test [5], -0.0641; in test [6], -0.0469. In addition, the composite z-score in test [7] was 0.398; in [9] it was -0.0919; in test [10], 0.0524; in test [11] it was 0.311; in test [15], 0.905; in test [17], -0.0446. The composite z-score is -0.173 in [18], -0.18 in [19] and -0.233 in test [20]. The z-score in [8] was 0.808 (inactive); in test [12], -26.6 (active); in test [13], -15.2 (active); in test [14], -1.06 (inactive); in test [16] it was -0.624 (inactive).
